The source of these data is PubChem BioAssay (NCATS).

The structures appear in SMILES notation. Records with an inconclusive call do not appear. Where a call stands in place of a potency, no number is given. Values without a mark were called inactive. Activity calls are given as the source filed them. Calls follow the shape of the dose curve; as a rule, active = well fitted inhibition curve with a large enough effect; inconclusive = small, poorly fitted or top-dose-only effect; inactive = flat fitted curve, though single readings scatter.

The target in the assay is Calcium and integrin-binding protein 1 (Homo sapiens) (UniProt Q99828). The assay is described as follows: Primary qHTS for Identification of Calcium Integrin Binding Protein 1 (CIB1) Competitor (AID 1508620). Also: top concentration of the series differs between compounds. Conditions: CIB1-GST / FITC-alphaIIb peptide fluorescence polarization; series mostly up to 57.7 µM. The essentials: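 Fluorescence polarization competition: GST-tagged CIB1 (1 uM final) preincubated with compound 15 min at room temperature, then FITC-labelled alphaIIb peptide (100 nM final) added. After 15 min at room temperature, polarization read at Ex 480/Em 540.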
Chain of Calcium and integrin-binding protein 1 (Homo sapiens) (Q99828 whole entry, looked up): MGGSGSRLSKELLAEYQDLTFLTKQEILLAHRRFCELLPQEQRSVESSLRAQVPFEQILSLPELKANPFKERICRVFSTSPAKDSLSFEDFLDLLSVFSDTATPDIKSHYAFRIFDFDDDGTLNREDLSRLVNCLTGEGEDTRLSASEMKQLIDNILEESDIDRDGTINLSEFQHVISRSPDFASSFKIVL
In general terms: qHTS replaces the single test concentration by a dilution series.
For the compound `COc1ccc2c3c1O[C@H]1C[C@@H](O)C=C[C@@]31CCN(C)C2`, the Potency result is “inactive”.

`CC1OC(OC2C(O)C(C(=O)O)OC(OC3CCC4(C)C(CCC5(C)C4C=CC4=C6CC(C)(C)CC(O)C6(C)CCC45C)C3(C)C)C2OC2OCC(O)C(O)C2O)C(O)C(O)C1O` (centres undefined): the Potency entry was “inactive”.

In the case of `CC1OC(OC2C(C)OC(OC3C(OC(=O)/C=C/c4ccc(O)cc4)C(CO)OC(OC4(COC(=O)/C=C/c5ccc(O)cc5)OC(CO)C(O)C4O)C3OC3OCC(O)(CO)C3O)C(O)C2O)C(O)C(O)C1O` (centres undefined), the Potency result is “inactive”.

Take `CNc1nc(Nc2cnn([C@H]3CCN(C4COC4)C[C@@H]3F)c2Cl)ncc1C(F)(F)F`: the Potency entry was “inactive”.

On to `CCC/C=C/C(=O)O[C@H]1CC(C)(C)CC2[C@]13[C@H](O)O[C@@]21CCC2[C@@]4(C)CC[C@H](O[C@@H]5O[C@H](C(=O)O)[C@@H](O)[C@H](O[C@@H]6O[C@H](CO)[C@H](O)[C@H](O)[C@H]6O[C@@H]6O[C@@H](C)[C@H](O)[C@@H](O)[C@H]6O[C@@H]6OC[C@](O)(CO)[C@H]6O)[C@H]5O[C@@H]5O[C@H](CO)[C@H](O)[C@H](O)[C@H]5O)C(C)(C)C4CC[C@@]2(C)[C@]1(C)C[C@H]3OC(C)=O` (some centres undefined), for which the activity change, negative = inhibition was -7.58% [at 12.4 µM].

Consider `C[C@H]1[C@H](C)CC[C@]2(C(=O)O)CC[C@]3(C(=O)O)C(=CCC4[C@@]5(C)CC[C@H](O[C@@H]6O[C@H](C)[C@@H](O)[C@H](O)[C@H]6O)C(C)(C)C5CC[C@]43C)[C@H]12` (some centres undefined), for which the Potency result is “inactive”.

`Nc1c(Br)cc(Br)cc1CNC1CCC(O)CC1` (centres undefined): the Potency entry is “inactive”.

On to `O=C(O[C@H]1[C@@H]2C[C@@H]3OC[C@@](O)([C@H]2[C@H](O[C@@H]2O[C@H](CO)[C@@H](O)[C@H](O)[C@H]2O)O3)[C@@H]1O)c1ccccc1`, for which the Potency result is “inactive”.

As for `CC1CCC2C(C)(C)C(O)CCC2(C)C12Cc1c(O)cc3c(c1O2)CN(C(CCC(N)=O)C(=O)O)C3=O` (centres undefined), the Potency entry is “inactive”.

On to `CC(=O)OC1C=C(C(=O)O)C2(CO)CCC(C)C(C)(CCc3ccoc3)C2C1` (centres undefined), for which the Potency entry is “inactive”.

In the case of `CC1C(=O)CC2C3C(O)CC(C(=O)O)C12CC3(C)C` (centres undefined), the Potency result is “inactive”.

As for `C=C1CCC2C(OC(=O)C2(O)COC(C)=O)C2C(=C)C(O)CC12` (centres undefined), the Potency result was “inactive”.

With `CO[C@@H]1CC[C@H](OC[C@]2(COC(=O)c3ccc(C)[nH]3)[C@H](OC(C)=O)CC[C@@]3(C)[C@@H]4CC=C(C)[C@@H](C5=C(O)C(=O)OC5O)[C@]4(C)CC[C@@H]32)O[C@H]1C` (some centres undefined), the Potency entry is “inactive”.

As for `O=C(O)CCc1cccc(O[C@@H]2O[C@H](CO)[C@@H](O)[C@H](O)[C@H]2O)c1O`, the Potency entry is “inactive”.

Consider `C(#Cc1cccc(CN2CCOCC2)c1)CCN1CCCCC1`, for which the Potency result is “inactive”.

With `COc1ccc([C@H]2Cc3cccc(O)c3C(=O)O2)cc1`, the Potency entry was “inactive”.

For the compound `CC(=O)N(O)CCCCCN1C(=O)CCC1=O`, the Potency entry was “inactive”.

`COc1cc(NC(=O)c2ccccn2)ccc1Cl`: the Potency result is “inactive”.

As to `CCc1c(CC(N)=O)c2cc(OCCCP(=O)(O)O)ccc2n1Cc1ccccc1`, the Potency result is “inactive”.

As to `O=C(c1ccccn1)c1cnn2c(-c3ccncc3)ccnc12`, the Potency result is “inactive”.

In the case of `C[C@@]12C[C@]3(O)O[C@H](O1)[C@]1(COC(=O)c4ccccc4)[C@H]3C[C@@]12O[C@@H]1O[C@H](COC(=O)c2ccccc2)[C@@H](O)[C@H](O)[C@H]1O`, the Potency result was “inactive”.

Take `COc1cc(C2Oc3c(OC)cc(/C=C/C(=O)OC[C@H]4O[C@@H](OC(C)(C)C(=O)O)[C@H](O)[C@@H](O)[C@@H]4O)cc3C2CO)ccc1O` (some centres undefined): the Potency result is “inactive”.

As to `CC(C)(C)c1cc(CN2CCN(CC(O)c3ccc(Cl)cc3)CC2)cc(C(C)(C)C)c1O` (centres undefined), the Potency entry is “inactive”.

With `COc1c(C)c(C(=O)c2ccc(N)c(C(=O)O)c2)n2ccccc12`, the Potency entry was “inactive”.

Regarding `C=CC(C)(O)CC/C=C(/C)C(=O)OC1C(OC2OCC(OC3OC(CO)C(O)C(O)C3O)C(OC3OCC(O)C(OC4OC(C)C(O)C(O)C4O)C3O)C2O)COC(OC(=O)C23CCC(C)(C)CC2C2=CCC4C5(C)CCC(OC6OC(CO)C(OC7OC(CO)C(O)C(OC8OCC(O)C(O)C8O)C7O)C(O)C6O)C(C)(C)C5CCC4(C)C2(C)CC3O)C1O` (centres undefined), the activity change, negative = inhibition is -3% [at 12.4 µM].

For `CC1=C2CC3OC3(C)CCC3OC3(C)CC2OC1=O` (centres undefined), the Potency result is “inactive”.

As to `C=CC(C)(O)CO[C@@H]1O[C@H](CO)[C@@H](O)[C@H](O)[C@H]1O` (some centres undefined), the Potency entry was “inactive”.

In the case of `C[C@@H]1O[C@@H](O[C@H]2[C@H](OC(=O)[C@]34CCC(C)(C)C[C@H]3C3=CCC5[C@@]6(C)C[C@H](O)[C@H](O[C@@H]7O[C@H](CO[C@@H]8OC[C@H](O)[C@H](O)[C@H]8O)[C@@H](O)[C@H](O)[C@H]7O)C(C)(C)C6CC[C@@]5(C)[C@]3(C)C[C@H]4O)OC[C@@H](O)[C@@H]2O)[C@H](O)[C@H](O[C@@H]2OC[C@](O)(CO)[C@H]2O)[C@H]1O[C@@H]1OC[C@H](O)[C@H](O[C@@H]2OC[C@@H](O)[C@H](O)[C@H]2O)[C@H]1O` (some centres undefined), the activity change, negative = inhibition is 1.69% [at 12.4 µM].

As to `CC1(C)CCC2(C(=O)OC3OC(COC4OC(CO)C(O)C(O)C4O)C(O)C(O)C3O)CCC3(C)C(=CCC4C5(C)CCC(O)C(C)(C(=O)O)C5CCC43C)C2C1O` (centres undefined), the Potency result was “inactive”.

For the compound `COc1c(C)c(OCC=C(C)C)cc2c1C(=O)NC2=O`, the Potency entry was “inactive”.

Turning to `COc1cc(C2OCC3C(c4ccc(OC5OC(CO)C(O)C(O)C5O)c(OC)c4)OCC23)ccc1O` (centres undefined), the Potency result is “inactive”.

For `C[C@]12CCC[C@](C)(C(=O)O)C1CCC13C=C(CO)C(CCC12)C3` (some centres undefined), the Potency result was “inactive”.

`CC(C)(O)C1CCC2(C)C3C(O)C4C(C13)C42CO` (centres undefined): the Potency entry is “inactive”.

In the case of `C[C@]12C=CC(=O)C=C1CC[C@@H]1[C@@H]2[C@@H](O)C[C@@]2(C)[C@H]1CC[C@]2(O)C(=O)COC(=O)CCC(=O)O`, the Potency result is “inactive”.

Take `CCOc1nc2cccc(C(=O)OCc3oc(=O)oc3C)c2n1Cc1ccc(-c2ccccc2-c2noc(O)n2)cc1`: the Potency result was “inactive”.

Consider `CC1(C)CC[C@]2(C(=O)O)CC[C@]3(C)C(=CCC4[C@@]5(C)C[C@@H](O)[C@H](O)C(C)(C)C5CC[C@]43C)[C@@H]2[C@@H]1O` (some centres undefined), for which the Potency entry is “inactive”.

Consider `C=C(C(=O)O)[C@@H]1CC=C2CCC[C@H](C)[C@@]2(C)C1`, for which the Potency result is “inactive”.

For the compound `C=C(C(=O)OC)C1CCC2(C)C(O[C@@H]3O[C@H](CO)[C@@H](O)[C@H](O)[C@H]3O)CC(=O)C(C)C2C1O` (some centres undefined), the Potency entry was “inactive”.

On to `O=C(OCc1cccc(O)c1O[C@@H]1O[C@H](CO)[C@@H](O)[C@H](O)[C@H]1O)C1(O)C(=O)C2C=CC1C1C=CC(=O)C(O)(C(=O)OCc3cccc(O)c3O[C@@H]3O[C@H](CO)[C@@H](O)[C@H](O)[C@H]3O)C21` (some centres undefined), for which the Potency result is “inactive”.
